Targets with the largest changes are over-represented here; the source holds about 21,000 in all.
compound: Cc1cc(ccc1-c1ccccc1)C(=O)N1CCCN(CC1)C(=O)CCl [compound 10]; test: probe-labelled cysteine peptide fold change vs DMSO (competition) (log2 fold change); higher = less target engagement (more negative = stronger competition); conditions: 10 µM; THP-1; incubation time: 4 h
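Further: competitive profiling in live THP-1 cells: cysteine peptides tagged with an iodoacetamide desthiobiotin (IA-DTB) probe, intensity after compound treatment relative to DMSO-treated cells.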

Chain of UniProt Q15020 (Q15020 whole entry, looked up): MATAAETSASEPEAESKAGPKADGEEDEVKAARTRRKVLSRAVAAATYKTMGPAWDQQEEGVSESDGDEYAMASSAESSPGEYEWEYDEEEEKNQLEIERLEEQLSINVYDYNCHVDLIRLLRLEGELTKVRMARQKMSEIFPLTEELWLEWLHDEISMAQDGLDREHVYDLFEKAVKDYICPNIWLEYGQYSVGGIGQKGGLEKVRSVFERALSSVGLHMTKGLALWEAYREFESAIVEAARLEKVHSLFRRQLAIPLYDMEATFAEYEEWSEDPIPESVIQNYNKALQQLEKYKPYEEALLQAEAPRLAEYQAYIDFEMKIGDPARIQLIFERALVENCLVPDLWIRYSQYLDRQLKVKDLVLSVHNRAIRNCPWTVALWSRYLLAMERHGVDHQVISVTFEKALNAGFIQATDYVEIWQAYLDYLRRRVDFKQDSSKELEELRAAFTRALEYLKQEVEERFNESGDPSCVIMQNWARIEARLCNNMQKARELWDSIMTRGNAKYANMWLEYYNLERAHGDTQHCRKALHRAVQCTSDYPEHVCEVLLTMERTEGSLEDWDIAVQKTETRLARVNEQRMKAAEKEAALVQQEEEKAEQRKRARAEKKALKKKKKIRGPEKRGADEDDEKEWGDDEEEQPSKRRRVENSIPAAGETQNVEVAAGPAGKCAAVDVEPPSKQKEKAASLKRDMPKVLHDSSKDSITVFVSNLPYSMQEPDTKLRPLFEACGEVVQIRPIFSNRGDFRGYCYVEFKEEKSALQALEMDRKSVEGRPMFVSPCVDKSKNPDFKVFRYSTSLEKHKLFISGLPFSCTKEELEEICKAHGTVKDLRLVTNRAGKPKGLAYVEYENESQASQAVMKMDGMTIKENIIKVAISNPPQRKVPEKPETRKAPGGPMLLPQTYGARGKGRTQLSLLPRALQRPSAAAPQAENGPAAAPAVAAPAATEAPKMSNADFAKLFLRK
Chain of UniProt Q9HAU4 (Q9HAU4 whole entry, looked up): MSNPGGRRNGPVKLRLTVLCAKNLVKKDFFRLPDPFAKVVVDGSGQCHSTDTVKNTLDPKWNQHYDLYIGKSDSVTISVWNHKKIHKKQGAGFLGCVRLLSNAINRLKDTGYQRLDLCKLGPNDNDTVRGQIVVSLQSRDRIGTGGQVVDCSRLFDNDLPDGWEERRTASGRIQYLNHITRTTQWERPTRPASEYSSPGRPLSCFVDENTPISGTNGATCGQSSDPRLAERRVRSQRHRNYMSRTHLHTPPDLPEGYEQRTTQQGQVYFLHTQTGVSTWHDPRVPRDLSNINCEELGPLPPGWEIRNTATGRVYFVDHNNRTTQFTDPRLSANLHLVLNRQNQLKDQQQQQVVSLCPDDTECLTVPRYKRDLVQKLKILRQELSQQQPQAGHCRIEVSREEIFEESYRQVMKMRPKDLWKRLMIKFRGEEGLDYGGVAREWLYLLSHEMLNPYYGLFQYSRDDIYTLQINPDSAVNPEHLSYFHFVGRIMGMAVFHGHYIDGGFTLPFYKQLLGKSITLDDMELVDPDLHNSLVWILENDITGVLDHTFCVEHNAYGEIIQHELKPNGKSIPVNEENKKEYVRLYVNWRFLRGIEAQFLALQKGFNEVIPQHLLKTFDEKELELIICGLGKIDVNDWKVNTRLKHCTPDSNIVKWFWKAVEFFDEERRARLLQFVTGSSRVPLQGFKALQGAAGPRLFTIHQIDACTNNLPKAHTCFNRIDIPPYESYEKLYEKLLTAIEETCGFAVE
Chain of UniProt Q9Y512 (Q9Y512 whole entry, looked up): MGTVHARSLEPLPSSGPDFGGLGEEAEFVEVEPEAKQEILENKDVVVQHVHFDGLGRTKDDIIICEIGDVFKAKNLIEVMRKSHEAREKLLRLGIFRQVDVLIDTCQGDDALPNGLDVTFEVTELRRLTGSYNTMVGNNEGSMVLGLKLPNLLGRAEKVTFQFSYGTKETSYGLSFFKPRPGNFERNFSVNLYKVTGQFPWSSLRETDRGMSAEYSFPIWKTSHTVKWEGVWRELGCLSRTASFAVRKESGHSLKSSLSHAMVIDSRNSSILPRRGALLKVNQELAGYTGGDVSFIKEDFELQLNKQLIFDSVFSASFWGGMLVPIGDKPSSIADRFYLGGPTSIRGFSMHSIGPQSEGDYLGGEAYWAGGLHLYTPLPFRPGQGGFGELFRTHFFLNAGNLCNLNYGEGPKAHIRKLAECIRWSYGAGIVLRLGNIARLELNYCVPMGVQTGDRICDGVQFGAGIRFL

First: SLK_Q9H2G2_1138_DLQLQCEANVR (UniProt Q9H2G2)
Second: SF1_Q15637_282_CGGAGHIASDCK (UniProt Q15637)
Chain of UniProt Q15637 (Q15637 whole entry, looked up): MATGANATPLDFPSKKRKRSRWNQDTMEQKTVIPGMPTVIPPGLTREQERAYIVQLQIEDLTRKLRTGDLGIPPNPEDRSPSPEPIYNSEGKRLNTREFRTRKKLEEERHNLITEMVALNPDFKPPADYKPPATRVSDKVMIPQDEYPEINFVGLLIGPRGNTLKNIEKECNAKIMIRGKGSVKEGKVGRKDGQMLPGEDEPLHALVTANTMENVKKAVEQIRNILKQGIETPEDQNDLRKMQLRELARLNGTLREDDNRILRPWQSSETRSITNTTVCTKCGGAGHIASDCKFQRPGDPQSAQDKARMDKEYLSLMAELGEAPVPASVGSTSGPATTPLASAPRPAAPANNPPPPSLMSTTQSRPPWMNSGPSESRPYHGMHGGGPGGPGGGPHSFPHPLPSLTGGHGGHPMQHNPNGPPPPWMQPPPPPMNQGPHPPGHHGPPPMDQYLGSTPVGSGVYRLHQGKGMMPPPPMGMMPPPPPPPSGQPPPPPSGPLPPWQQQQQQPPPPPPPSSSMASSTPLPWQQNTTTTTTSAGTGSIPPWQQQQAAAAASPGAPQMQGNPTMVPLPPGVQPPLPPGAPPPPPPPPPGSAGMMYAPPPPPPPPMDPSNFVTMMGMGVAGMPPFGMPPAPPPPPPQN
The “probe-labelled cysteine peptide fold change” value of the first is lower: 0.0336 for the first, 0.0635 for the second.

First: RSBN1_Q5VWQ0_318_DEQLCR (UniProt Q5VWQ0)
Second: RNF31_Q96EP0_473_LSAPLPSSCGDPEK (UniProt Q96EP0)
The “probe-labelled cysteine peptide fold change” value of the first is higher: -0.206 for the first, -0.208 for the second.

Compared with “SLC22A15_Q8IZD6_438_NVGLGTCSMFSR (UniProt Q8IZD6)”, “SAFB2_Q14151_672_ERLQLECQR (UniProt Q14151)” is lower in “probe-labelled cysteine peptide fold change” value: 0.0942 for the first, -0.167 for the second.

Compared with “SAE1_Q9UBE0_295_YCFSEMAPVCAVVGGILAQEIVK (UniProt Q9UBE0)”, “RNH1_P13489_199_DSPCQLEALKLESCGVTSDNCR (UniProt P13489)” is lower in “probe-labelled cysteine peptide fold change” value: -0.252 for the first, -0.339 for the second.

First: SLC9A3R1_O14745_206_IVEVNGVCMEGK (UniProt O14745)
Second: SETD2_Q9BYW2_836_ISSNSFMNVHLESKPVICDSR (UniProt Q9BYW2)
The “probe-labelled cysteine peptide fold change” value of the first is higher: 0.165 for the first, 0.115 for the second.

Going from “SEC63_Q9UGP8_295_KNEPPLTCPYSLK (UniProt Q9UGP8)” to “SFSWAP_Q12872_307_CNRLEELMK (UniProt Q12872)”, the “probe-labelled cysteine peptide fold change” value rises from -0.404 to -0.382.

Going from “RPS6KA1_Q15418_432_ETIGVGSYSECKR (UniProt Q15418)” to “RNF214_Q8ND24_675_LVQPSELHPMACTHVLHK (UniProt Q8ND24)”, the “probe-labelled cysteine peptide fold change” value rises from -1.06 to 0.0646.

First: SAE1_Q9UBE0_134_VDTEDIEKKPESFFTQFDAVCLTCCSR (UniProt Q9UBE0)
Second: SLC25A5_P05141_257_GTDIMYTGTLDCWRK (UniProt P05141)
The “probe-labelled cysteine peptide fold change” value of the first is higher: -0.00481 for the first, -0.0476 for the second.

Going from “RPP25_Q9BUL9_70_AIVFSGCGR (UniProt Q9BUL9)” to “SCAF11_Q99590_506_KLENTGIEANVLCLESEISENILEK (UniProt Q99590)”, the “probe-labelled cysteine peptide fold change” value falls from 0.319 to -0.478.

Going from “RNH1_P13489_323+330_SCSFTAACCSHFSSVLAQNR (UniProt P13489)” to “SMURF2_Q9HAU4_706_LFTIHQIDACTNNLPK (UniProt Q9HAU4)”, the “probe-labelled cysteine peptide fold change” value falls from -0.0759 to -0.159.

Compared with “SDCCAG8_Q86SQ7_236_CEIEESQLK (UniProt Q86SQ7)”, “RPS6KA3_P51812_436_EDIGVGSYSVCK<|>RPS6KA2_Q15349_429_EDIGVGSYSVCK (UniProt Q15349+P51812)” is lower in “probe-labelled cysteine peptide fold change” value: 0.069 for the first, -0.569 for the second.

Going from “RTN4IP1_Q8WWV3_130_DVSGVVMECGLDVK (UniProt Q8WWV3)” to “RNF20_Q5VTR2_960_CNAAFGANDFHR (UniProt Q5VTR2)”, the “probe-labelled cysteine peptide fold change” value rises from 0.0949 to 0.279.

Going from “SAMM50_Q9Y512_403_THFFLNAGNLCNLNYGEGPK (UniProt Q9Y512)” to “SATB1_Q01826_173_IQLHSCPK (UniProt Q01826)”, the “probe-labelled cysteine peptide fold change” value falls from 0.022 to -0.0552.

Going from “SLC25A28_Q96A46_49_GAGGGEAGACRPPVR (UniProt Q96A46)” to “SART3_Q15020_182_DYICPNIWLEYGQYSVGGIGQK (UniProt Q15020)”, the “probe-labelled cysteine peptide fold change” value rises from -0.368 to 0.208.

Going from “SEC63_Q9UGP8_295_NEPPLTCPYSLK (UniProt Q9UGP8)” to “SLC39A10_Q9ULF5_598_NYLCIEEEK (UniProt Q9ULF5)”, the “probe-labelled cysteine peptide fold change” value rises from -0.343 to -0.213.

First: SLITRK4_Q8IW52_661_HEGLGNPDCGSMQLQLR (UniProt Q8IW52)
Second: SLC25A5_P05141_257_KGTDIMYTGTLDCWR (UniProt P05141)
The “probe-labelled cysteine peptide fold change” value of the first is lower: -0.281 for the first, -0.111 for the second.

same assay, conditions: 50 µM; THP-1; incubation time: 4 h

First: SLK_Q9H2G2_1138_DLQLQCEANVR (UniProt Q9H2G2)
Second: SF1_Q15637_282_CGGAGHIASDCK (UniProt Q15637)
The “probe-labelled cysteine peptide fold change” value of the first is higher: 0.0461 for the first, -0.0325 for the second.

Compared with “RSBN1_Q5VWQ0_318_DEQLCR (UniProt Q5VWQ0)”, “RNF31_Q96EP0_473_LSAPLPSSCGDPEK (UniProt Q96EP0)” is higher in “probe-labelled cysteine peptide fold change” value: -0.556 for the first, 0.0977 for the second.

First: SLC22A15_Q8IZD6_438_NVGLGTCSMFSR (UniProt Q8IZD6)
Chain of UniProt Q8IZD6 (Q8IZD6 whole entry): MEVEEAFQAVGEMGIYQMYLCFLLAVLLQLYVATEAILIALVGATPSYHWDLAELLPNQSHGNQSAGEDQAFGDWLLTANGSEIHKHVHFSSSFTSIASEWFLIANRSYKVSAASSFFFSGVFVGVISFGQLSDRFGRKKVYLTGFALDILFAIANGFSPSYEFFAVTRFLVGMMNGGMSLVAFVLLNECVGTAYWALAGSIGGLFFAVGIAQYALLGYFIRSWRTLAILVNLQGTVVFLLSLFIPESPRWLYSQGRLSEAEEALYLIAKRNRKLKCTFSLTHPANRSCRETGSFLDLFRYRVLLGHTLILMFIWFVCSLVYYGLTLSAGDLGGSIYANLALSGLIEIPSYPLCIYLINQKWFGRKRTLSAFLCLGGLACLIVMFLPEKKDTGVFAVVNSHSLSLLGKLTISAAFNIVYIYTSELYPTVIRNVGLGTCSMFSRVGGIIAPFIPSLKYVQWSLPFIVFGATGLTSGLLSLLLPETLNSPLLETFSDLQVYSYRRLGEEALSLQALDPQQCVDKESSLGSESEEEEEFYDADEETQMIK
Second: SAFB2_Q14151_672_ERLQLECQR (UniProt Q14151)
The “probe-labelled cysteine peptide fold change” value of the first is higher: -0.0742 for the first, -0.742 for the second.

Going from “SAE1_Q9UBE0_295_YCFSEMAPVCAVVGGILAQEIVK (UniProt Q9UBE0)” to “RNH1_P13489_199_DSPCQLEALKLESCGVTSDNCR (UniProt P13489)”, the “probe-labelled cysteine peptide fold change” value falls from 0.0287 to -1.17.

Going from “SLC9A3R1_O14745_206_IVEVNGVCMEGK (UniProt O14745)” to “SETD2_Q9BYW2_836_ISSNSFMNVHLESKPVICDSR (UniProt Q9BYW2)”, the “probe-labelled cysteine peptide fold change” value rises from -0.0744 to 0.0162.

Going from “SEC63_Q9UGP8_295_KNEPPLTCPYSLK (UniProt Q9UGP8)” to “SFSWAP_Q12872_307_CNRLEELMK (UniProt Q12872)”, the “probe-labelled cysteine peptide fold change” value rises from -1.57 to -1.12.

Compared with “RPS6KA1_Q15418_432_ETIGVGSYSECKR (UniProt Q15418)”, “RNF214_Q8ND24_675_LVQPSELHPMACTHVLHK (UniProt Q8ND24)” is higher in “probe-labelled cysteine peptide fold change” value: -2.91 for the first, 0.0132 for the second.

Going from “SAE1_Q9UBE0_134_VDTEDIEKKPESFFTQFDAVCLTCCSR (UniProt Q9UBE0)” to “SLC25A5_P05141_257_GTDIMYTGTLDCWRK (UniProt P05141)”, the “probe-labelled cysteine peptide fold change” value rises from -1.27 to -0.127.

First: RPP25_Q9BUL9_70_AIVFSGCGR (UniProt Q9BUL9)
Chain of UniProt Q9BUL9 (Q9BUL9 whole entry, looked up): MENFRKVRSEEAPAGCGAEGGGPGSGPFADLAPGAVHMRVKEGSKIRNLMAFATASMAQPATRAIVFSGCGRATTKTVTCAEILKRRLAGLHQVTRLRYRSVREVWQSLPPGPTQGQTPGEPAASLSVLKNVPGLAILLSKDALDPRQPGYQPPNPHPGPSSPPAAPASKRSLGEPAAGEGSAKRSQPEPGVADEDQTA
Second: SCAF11_Q99590_506_KLENTGIEANVLCLESEISENILEK (UniProt Q99590)
Chain of UniProt Q99590 (Q99590 whole entry, looked up): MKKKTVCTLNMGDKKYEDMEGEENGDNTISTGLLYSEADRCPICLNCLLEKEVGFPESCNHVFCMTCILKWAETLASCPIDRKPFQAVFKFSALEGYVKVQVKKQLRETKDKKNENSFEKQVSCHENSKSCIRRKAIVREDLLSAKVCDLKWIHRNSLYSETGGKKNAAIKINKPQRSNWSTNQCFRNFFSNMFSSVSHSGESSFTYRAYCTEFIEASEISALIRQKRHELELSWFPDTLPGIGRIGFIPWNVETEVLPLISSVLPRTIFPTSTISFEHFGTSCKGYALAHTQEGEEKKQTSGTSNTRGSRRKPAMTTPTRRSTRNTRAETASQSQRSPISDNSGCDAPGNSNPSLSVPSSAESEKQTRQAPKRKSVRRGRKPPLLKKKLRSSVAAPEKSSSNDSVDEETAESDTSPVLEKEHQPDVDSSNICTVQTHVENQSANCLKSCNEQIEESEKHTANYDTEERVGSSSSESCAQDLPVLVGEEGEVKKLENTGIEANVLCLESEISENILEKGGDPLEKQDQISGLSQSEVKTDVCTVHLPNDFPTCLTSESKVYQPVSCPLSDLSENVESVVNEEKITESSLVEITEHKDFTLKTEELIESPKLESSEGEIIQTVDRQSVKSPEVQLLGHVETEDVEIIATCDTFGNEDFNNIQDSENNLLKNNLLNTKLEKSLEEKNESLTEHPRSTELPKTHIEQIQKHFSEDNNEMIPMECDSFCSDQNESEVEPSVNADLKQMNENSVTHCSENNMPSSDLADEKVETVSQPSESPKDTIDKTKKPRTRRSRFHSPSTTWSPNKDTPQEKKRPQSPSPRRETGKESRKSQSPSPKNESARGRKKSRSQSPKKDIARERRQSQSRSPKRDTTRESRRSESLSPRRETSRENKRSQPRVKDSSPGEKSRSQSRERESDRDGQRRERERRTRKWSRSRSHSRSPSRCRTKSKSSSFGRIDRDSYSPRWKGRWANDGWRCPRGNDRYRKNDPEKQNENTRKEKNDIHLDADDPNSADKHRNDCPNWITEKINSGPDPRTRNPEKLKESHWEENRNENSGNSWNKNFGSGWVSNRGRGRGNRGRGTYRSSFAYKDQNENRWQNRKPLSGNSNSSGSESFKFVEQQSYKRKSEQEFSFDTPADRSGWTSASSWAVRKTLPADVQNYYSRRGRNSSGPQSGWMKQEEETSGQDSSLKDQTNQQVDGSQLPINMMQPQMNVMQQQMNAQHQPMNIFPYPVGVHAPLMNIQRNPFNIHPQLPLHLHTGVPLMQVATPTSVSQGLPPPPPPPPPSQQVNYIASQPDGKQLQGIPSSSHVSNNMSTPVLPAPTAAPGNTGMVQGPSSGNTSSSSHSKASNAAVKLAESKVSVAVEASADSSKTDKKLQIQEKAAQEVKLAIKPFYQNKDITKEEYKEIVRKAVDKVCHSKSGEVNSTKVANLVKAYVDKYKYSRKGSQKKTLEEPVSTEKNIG
The “probe-labelled cysteine peptide fold change” value of the first is lower: -0.143 for the first, 0.011 for the second.

Compared with “RNH1_P13489_323+330_SCSFTAACCSHFSSVLAQNR (UniProt P13489)”, “SMURF2_Q9HAU4_706_LFTIHQIDACTNNLPK (UniProt Q9HAU4)” is lower in “probe-labelled cysteine peptide fold change” value: -0.562 for the first, -0.59 for the second.

First: SDCCAG8_Q86SQ7_236_CEIEESQLK (UniProt Q86SQ7)
Second: RPS6KA3_P51812_436_EDIGVGSYSVCK<|>RPS6KA2_Q15349_429_EDIGVGSYSVCK (UniProt Q15349+P51812)
The “probe-labelled cysteine peptide fold change” value of the first is higher: -0.322 for the first, -1.64 for the second.

Going from “RTN4IP1_Q8WWV3_130_DVSGVVMECGLDVK (UniProt Q8WWV3)” to “RNF20_Q5VTR2_960_CNAAFGANDFHR (UniProt Q5VTR2)”, the “probe-labelled cysteine peptide fold change” value falls from 0.461 to 0.358.

Going from “SAMM50_Q9Y512_403_THFFLNAGNLCNLNYGEGPK (UniProt Q9Y512)” to “SATB1_Q01826_173_IQLHSCPK (UniProt Q01826)”, the “probe-labelled cysteine peptide fold change” value falls from 0.169 to -0.188.

Going from “SLC25A28_Q96A46_49_GAGGGEAGACRPPVR (UniProt Q96A46)” to “SART3_Q15020_182_DYICPNIWLEYGQYSVGGIGQK (UniProt Q15020)”, the “probe-labelled cysteine peptide fold change” value rises from -0.406 to 0.164.

Compared with “SEC63_Q9UGP8_295_NEPPLTCPYSLK (UniProt Q9UGP8)”, “SLC39A10_Q9ULF5_598_NYLCIEEEK (UniProt Q9ULF5)” is higher in “probe-labelled cysteine peptide fold change” value: -1.34 for the first, -0.202 for the second.

Going from “SLITRK4_Q8IW52_661_HEGLGNPDCGSMQLQLR (UniProt Q8IW52)” to “SLC25A5_P05141_257_KGTDIMYTGTLDCWR (UniProt P05141)”, the “probe-labelled cysteine peptide fold change” value rises from -0.498 to -0.203.

— the supplement of paper PMC12067093, “Discovery and optimisation of a covalent ligand for TRIM25 and its application to targeted protein ubiquitination” (Chemical Science, 2025)
